Inhibition data for 23 molecules are collected here from ChEMBL document CHEMBL4296182, “CO-ADD screening of NIH NCI Diversity Set V”.

For part of these data: Results with a measured potency or affinity are listed apart.

Assay [1] has as its system Staphylococcus aureus. Description: Antibacterial activity against Staphylococcus aureus MRSA ATCC 43300 (CO-ADD:GP_020); MIC in CAMBH media using NBS plates, by Resazurin F(560/590). It is filed as functional. The conditions noted are these: Concentration 20 uM, ASSAY_TEST Inhibition of Bacterial Growth, detection method Resazurin, Fluorescence (ex560/em590), MEDIA CAMHB, plate type 384well, CORNING #3640, time 18 hr.

In assay [2] the test system is Acinetobacter baumannii. Nature of the assay: Antibacterial activity against Acinetobacter baumannii ATCC 19606 (CO-ADD:GN_034); MIC in CAMBH media using NBS plates, by Resazurin F(560/590). The conditions noted are these: Concentration 20 uM, ASSAY_TEST Inhibition of Bacterial Growth, detection method Resazurin, Fluorescence (ex560/em590), MEDIA CAMHB, plate type 384well, CORNING #3640, time 18 hr. It is filed as functional.

Assay [3] has as its system Escherichia coli. Nature of the assay: Antibacterial activity against Escherichia coli ATCC 25922 (CO-ADD:GN_001); MIC in CAMBH media using NBS plates, by Resazurin F(560/590). The note with it: Concentration 20 uM, ASSAY_TEST Inhibition of Bacterial Growth, detection method Resazurin, Fluorescence (ex560/em590), MEDIA CAMHB, plate type 384well, CORNING #3640, time 18 hr. Type of assay: functional.

In assay [4] the test system is Klebsiella pneumoniae. The conditions noted are these: Concentration 20 uM; ASSAY_TEST Inhibition of Bacterial Growth; detection method Absorption (OD600); MEDIA CAMHB; plate type 384well; NBS; CORNING #3640; time 18 hr.
The subject of assay [5] is Candida albicans. The note with it: 20 µM.
In assay [6] the test system is Cryptococcus neoformans. The conditions noted are these: Concentration 20 uM; ASSAY_TEST Inhibition of Fungal Growth; detection method Resazurin; Absorption (OD600-OD570); plate type 384well; NBS; CORNING #3640.

In the case of `O=C(Nc1csnn1)c1csnn1`, the Inhibition is -7.63% in assay [1]; -6.51% in assay [2]; -0.35% in assay [3]; -1.22% in assay [4]; 2.96% in assay [5]; 1.57% in assay [6].

For `N[C@H](C(=O)O)[C@H]1ON=C(Cl)[C@@H]1O`, the Inhibition was 11.62% in assay [1]; -0.47% in assay [2]; 10.43% in assay [3]; 5% in assay [4]; 2.6% in assay [5]; -3.55% in assay [6].

For `COC(=O)C1(C)Cc2cc(OC(C)=O)c(OC(C)=O)cc2N1` (stereo not drawn), the Inhibition in assay [1] was 12.77%; in assay [2] it was 0.02%; in assay [3], 8.98%; in assay [4], 5.52%; in assay [5], -3.71%; in assay [6], -8.65%.

On to `Brc1csc2ncccc12`, for which the Inhibition in assay [1] is 8.68%; in assay [2], 14.4%; in assay [3], -1.37%; in assay [4] it was 10.17%; in assay [5], 7.21%; in assay [6], -5.07%.

As for `CCCCCn1cnc2c(S)nc(N)nc21`, the Inhibition in assay [1] was 4.88%; in assay [2], -14.99%; in assay [3], 12.21%; in assay [4], 5.23%; in assay [5] it was 1.29%; in assay [6], -16.43%.

`CCCCCc1cccnc1`: the Inhibition in assay [1] was 1.69%; in assay [2] it was -4.62%; in assay [3], 11.47%; in assay [4] it was 10.71%; in assay [5], 2.3%; in assay [6], -0.18%.

In the case of `c1ccc(NN(Cc2ccncc2)c2ccccc2)cc1`, the Inhibition in assay [1] was -5.2%; in assay [2], -18.1%; in assay [3], 6%; in assay [4] it was 7.57%; in assay [5] it was 0.97%; in assay [6] it was -6.08%.

`c1ccc2c(c1)Nc1ccncc1S2`: the Inhibition in assay [1] is 6.69%; in assay [2], -7.03%; in assay [3], 3.1%; in assay [4] it was 3.6%; in assay [5], 2.27%; in assay [6], -9.93%.

In the case of `O=C(O)C(c1ccccc1)C1(O)CCCCC1` (stereo not drawn), the Inhibition in assay [1] is 4.6%; in assay [2], -11.34%; in assay [3], 11.15%; in assay [4] it was 5.64%; in assay [5], 0.92%; in assay [6], -11.66%.

For the molecule `Cc1ccc(-c2nc(-c3nccc4ccccc34)oc2-c2ccccc2)cc1`, the Inhibition is 17.39% in assay [1]; 5.86% in assay [2]; 4.4% in assay [3]; 6.85% in assay [4]; 18.7% in assay [5]; -2.8% in assay [6].

For the molecule `Cc1cc(N2CCN(C)CC2)n2nc(-c3ccc(Cl)cc3)nc2n1`, the Inhibition was 10.15% in assay [1]; 8.53% in assay [2]; 12.12% in assay [3]; 20.83% in assay [4]; 5.91% in assay [5]; -6.75% in assay [6].

In the case of `O=C(O)c1ccccc1C(=O)Nc1ccccc1[N+](=O)[O-]`, the Inhibition was 3.12% in assay [1]; 5.2% in assay [2]; 12.47% in assay [3]; 12.98% in assay [4]; 4.76% in assay [5]; -12.04% in assay [6].

As for `Nc1ccc(Nc2ccccc2)c(S(=O)(=O)O)c1`, the Inhibition in assay [1] was 8.54%; in assay [2] it was 9.36%; in assay [3], -14.68%; in assay [4] it was 15.42%; in assay [5] it was 18.9%; in assay [6], 17.91%.

`CC1=CC(C)(C(Cl)(Cl)Cl)C(C)=C/C1=N/O` (stereo not drawn): the Inhibition was 1.65% in assay [1]; -20.29% in assay [2]; 8.83% in assay [3]; 12.76% in assay [4]; 4.85% in assay [5]; -11.97% in assay [6].

With `CCc1noc2cc(-c3ccccc3)n(C)c(=O)c12`, the Inhibition in assay [1] was -11.16%; in assay [2], 2.9%; in assay [3], -6.9%; in assay [4], 8.09%; in assay [5], 1.75%; in assay [6], -7.67%.

Take `O=C(NC(=S)Nc1cccc(O)c1)c1ccco1`: the Inhibition in assay [1] was 2.34%; in assay [2], -0.89%; in assay [3], 12.02%; in assay [4] it was -1.93%; in assay [5], 0.31%; in assay [6], -18.75%.

As for `O=[N+]([O-])c1cccnc1Oc1cc(Cl)c(Cl)cc1Cl`, the Inhibition in assay [1] is 13.29%; in assay [2], 1.57%; in assay [3], 1.62%; in assay [4], 4.9%; in assay [5], 1.25%; in assay [6], -4.41%.

As to `CSC(=O)NC(=O)NC(=O)c1ccc([N+](=O)[O-])cc1`, the Inhibition was 9.19% in assay [1]; 0.18% in assay [2]; 3.52% in assay [3]; 12.66% in assay [4]; -0.48% in assay [5]; 44.26% in assay [6].

Take `Nc1ccc(Oc2ccc(N)c([N+](=O)[O-])c2)cc1[N+](=O)[O-]`: the Inhibition in assay [1] is 19.29%; in assay [2] it was -5.09%; in assay [3], 4.4%; in assay [4], 9.85%; in assay [5], 10.1%; in assay [6] it was -3.81%.

`Cn1c(CO)cnc1-c1ccccc1`: the Inhibition in assay [1] is 2.4%; in assay [2], 0.07%; in assay [3], -8.68%; in assay [4], 2.59%; in assay [5], 2.13%; in assay [6], -3.98%.

Regarding `O=c1[nH]cc(Cl)cc1Cl`, the Inhibition in assay [1] was 16.39%; in assay [2], -19.78%; in assay [3], 16.35%; in assay [4], 10.84%; in assay [5], -0.92%; in assay [6] it was 0.46%.

As to `CCOC(=O)c1cc(-c2cccnc2)nc2c(Cl)cc(Cl)cc12`, the Inhibition in assay [1] was 15.12%; in assay [2], -10.84%; in assay [3] it was 5.86%; in assay [4], 9.75%; in assay [5], 4.8%; in assay [6], -6.65%.

With `CC(C)n1cc(C#N)c(N)n1`, the Inhibition in assay [1] was -0.87%; in assay [2] it was -8.48%; in assay [3], 18.87%; in assay [4], 15.17%; in assay [5] it was 3.75%; in assay [6] it was -6.7%.
